PubChem BioAssay
Calls of active or inactive are those of the source.

How the values were obtained:
[1] = tested on: PRMT1 (protein arginine N-methyltransferase 1); test: PRMT1 binders on small-molecule microarrays, primary screen, biochemical, small-molecule microarray, 635 nm fluorescence (AID 1088); settings: small-molecule microarray binding, higher = more signal;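 also: binding of Prmt1 protein to compounds spotted on small-molecule microarray slides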
[2] = yeast growth modulation, basal conditions, primary screen, YJM789 clinical isolate, OD600, 24 h (AID 1089);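 also: growth of clinical yeast isolate S. cerevisiae YJM 789 seeded 1000 cells per well; test concentration not given here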; settings: S. cerevisiae YJM789 growth, higher = more signal, called active from +8 up or from −8 down
[3] = fission yeast growth modulation, primary screen, strain 972, OD600, 24 h, no modulator (AID 1090);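 also: basal condition with compound alone and no growth modifier present; test concentration not given here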; settings: S. pombe 972 growth, higher = more signal, called active from +8 up or from −8 down
[4] = S. cerevisiae growth modulation with rapamycin, primary screen, strain BY4716, OD600, 96 h (AID 1091); settings: higher = more signal, called active from +8 up or from −8 down; also: test concentration not given here
[5] = molecular target: Torsin-1A-interacting protein 2 (Homo sapiens) (UniProt Q8NFQ8); test: LULL1 binders on small-molecule microarray, primary screen, cell lysate, human LULL1 lysate, 635/667 nm fluorescence (AID 1092); settings: hLULL1 lysate binding, 635 nm fluorescence, higher = more signal;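 also: probe is lysate of COS7 cells overexpressing human LULL1; score merges per-feature 667 nm fluorescence with signal-to-noise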
Torsin-1A-interacting protein 2 (Homo sapiens), sequence (Q8NFQ8 whole entry, looked up): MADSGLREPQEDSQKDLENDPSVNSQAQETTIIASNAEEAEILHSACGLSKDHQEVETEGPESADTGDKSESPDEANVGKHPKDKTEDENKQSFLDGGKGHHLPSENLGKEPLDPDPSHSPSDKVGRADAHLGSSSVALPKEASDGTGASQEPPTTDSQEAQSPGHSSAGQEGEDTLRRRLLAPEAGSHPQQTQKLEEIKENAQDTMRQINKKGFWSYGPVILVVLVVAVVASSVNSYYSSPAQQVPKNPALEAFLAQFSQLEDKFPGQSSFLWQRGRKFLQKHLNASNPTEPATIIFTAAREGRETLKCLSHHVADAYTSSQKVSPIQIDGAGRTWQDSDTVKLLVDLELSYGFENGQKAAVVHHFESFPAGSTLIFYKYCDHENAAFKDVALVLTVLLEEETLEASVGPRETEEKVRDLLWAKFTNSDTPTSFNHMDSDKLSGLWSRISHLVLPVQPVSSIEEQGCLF

[6] = E. coli growth modulation, two-sided OD650, primary screen, E. coli filamentation project, strain DRC41, 24 h (AID 1093); settings: OD650, 24 h, higher = more signal, called active from +8 up or from −8 down;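 also: MC1000 strain lacking acrAB efflux and sulA so SOS filamentation is blocked; test concentration not given here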
[7] = small-molecule microarray binders of probe aLefty2, primary screen, biochemical, biotinylated probe, 635/667 nm fluorescence (AID 1094); settings: higher = more signal;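 also: score merges spot fluorescence near 667 nm with spot signal-to-noise ratio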
[8] = tested on: Noggin (protein binding on small-molecule microarray); test: Noggin binders on small-molecule microarray, primary screen, biochemical, 635/667 nm fluorescence (AID 1095); settings: 635 nm fluorescence, higher = more signal;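 also: score merges 667 nm feature fluorescence with signal to noise over triplicate slides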
[9] = molecular target: Neurogenic locus notch homolog protein 3 (Homo sapiens) (UniProt Q9UM47); test: NOTCH3 binders on small-molecule microarray, primary screen, biochemical, 635/667 nm fluorescence (AID 1096); settings: NOTCH3 binding, 635 nm fluorescence, higher = more signal
Neurogenic locus notch homolog protein 3 (Homo sapiens), sequence (Q9UM47 whole entry, looked up): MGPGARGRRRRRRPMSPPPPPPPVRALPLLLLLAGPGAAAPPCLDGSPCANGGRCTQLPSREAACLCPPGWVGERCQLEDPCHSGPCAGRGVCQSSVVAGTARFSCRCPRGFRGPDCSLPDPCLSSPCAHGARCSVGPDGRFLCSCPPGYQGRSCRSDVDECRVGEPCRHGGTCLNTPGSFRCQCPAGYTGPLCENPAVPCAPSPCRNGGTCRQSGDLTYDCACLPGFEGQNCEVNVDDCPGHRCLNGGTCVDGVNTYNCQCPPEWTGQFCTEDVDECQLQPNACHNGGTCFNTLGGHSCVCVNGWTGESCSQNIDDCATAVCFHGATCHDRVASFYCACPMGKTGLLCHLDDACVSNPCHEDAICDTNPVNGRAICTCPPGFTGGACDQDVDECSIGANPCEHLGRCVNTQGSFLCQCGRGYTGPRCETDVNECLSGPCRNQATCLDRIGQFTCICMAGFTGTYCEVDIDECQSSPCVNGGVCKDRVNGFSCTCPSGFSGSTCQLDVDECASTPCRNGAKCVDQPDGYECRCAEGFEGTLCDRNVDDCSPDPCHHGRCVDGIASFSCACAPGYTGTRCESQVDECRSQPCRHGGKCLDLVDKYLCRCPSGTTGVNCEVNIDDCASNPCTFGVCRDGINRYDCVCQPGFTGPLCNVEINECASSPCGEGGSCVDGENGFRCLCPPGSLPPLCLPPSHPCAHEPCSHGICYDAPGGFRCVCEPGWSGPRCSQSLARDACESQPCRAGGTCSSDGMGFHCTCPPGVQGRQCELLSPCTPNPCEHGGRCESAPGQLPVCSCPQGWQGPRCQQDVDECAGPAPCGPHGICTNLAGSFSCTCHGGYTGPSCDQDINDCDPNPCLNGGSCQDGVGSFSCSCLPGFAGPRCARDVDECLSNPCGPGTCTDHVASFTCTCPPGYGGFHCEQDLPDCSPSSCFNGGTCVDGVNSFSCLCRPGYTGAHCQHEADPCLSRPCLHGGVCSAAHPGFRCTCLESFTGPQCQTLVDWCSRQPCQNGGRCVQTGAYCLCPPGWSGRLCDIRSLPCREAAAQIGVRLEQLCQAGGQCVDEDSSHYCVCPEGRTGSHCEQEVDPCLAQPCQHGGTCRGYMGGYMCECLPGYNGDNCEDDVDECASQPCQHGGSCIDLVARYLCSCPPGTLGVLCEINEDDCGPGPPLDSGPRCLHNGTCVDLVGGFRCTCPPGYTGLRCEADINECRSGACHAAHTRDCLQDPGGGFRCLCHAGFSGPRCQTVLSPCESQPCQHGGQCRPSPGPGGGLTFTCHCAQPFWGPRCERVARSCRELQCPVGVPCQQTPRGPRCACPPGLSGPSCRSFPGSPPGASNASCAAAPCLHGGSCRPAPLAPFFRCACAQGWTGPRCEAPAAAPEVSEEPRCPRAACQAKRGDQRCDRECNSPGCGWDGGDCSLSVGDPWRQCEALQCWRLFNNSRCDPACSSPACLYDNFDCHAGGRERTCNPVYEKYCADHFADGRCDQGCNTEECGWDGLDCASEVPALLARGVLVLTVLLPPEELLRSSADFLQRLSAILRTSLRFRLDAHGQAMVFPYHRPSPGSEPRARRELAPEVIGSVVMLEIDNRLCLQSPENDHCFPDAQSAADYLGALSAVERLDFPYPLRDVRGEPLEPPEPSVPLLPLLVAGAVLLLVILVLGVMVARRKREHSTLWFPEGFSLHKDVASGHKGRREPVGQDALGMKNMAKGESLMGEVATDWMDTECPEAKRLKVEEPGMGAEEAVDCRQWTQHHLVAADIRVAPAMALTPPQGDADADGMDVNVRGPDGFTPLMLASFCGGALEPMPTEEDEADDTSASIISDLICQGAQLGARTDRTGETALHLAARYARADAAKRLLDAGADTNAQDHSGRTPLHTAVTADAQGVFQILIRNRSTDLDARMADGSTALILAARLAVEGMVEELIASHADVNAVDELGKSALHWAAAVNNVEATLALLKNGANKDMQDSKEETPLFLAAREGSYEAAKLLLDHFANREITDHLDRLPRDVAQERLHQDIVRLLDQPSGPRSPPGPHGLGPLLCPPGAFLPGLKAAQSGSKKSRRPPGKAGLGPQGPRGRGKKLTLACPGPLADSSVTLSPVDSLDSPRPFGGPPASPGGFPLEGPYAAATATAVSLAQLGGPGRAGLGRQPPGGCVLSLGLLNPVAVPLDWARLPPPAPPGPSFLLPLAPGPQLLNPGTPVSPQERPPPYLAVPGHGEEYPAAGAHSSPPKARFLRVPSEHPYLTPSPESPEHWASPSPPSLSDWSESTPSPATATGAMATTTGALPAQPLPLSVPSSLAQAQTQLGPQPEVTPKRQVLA

[10] = small-molecule microarray binders of probe aEGFR, primary screen, biochemical, biotinylated probe, 635/667 nm fluorescence (AID 1097); settings: higher = more signal;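 also: probe is a biotinylated anti-EGFR antibody binding compounds printed on slides; score combines fluorescence near 667 nm and signal to noise of each spot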
[11] = tested on: Plasmodium falciparum Sir2 (PF13_0152, Sir2A); test: pfSir2 binders on small-molecule microarrays, primary screen, biochemical, small-molecule microarray, 635 nm fluorescence (AID 1098); settings: small-molecule microarray binding, fluorescence 635 nm; higher = more signal;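 also: score merges spot fluorescence intensity with its signal-to-noise ratio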
[12] = small-molecule microarray binders of probe aDKK1, primary screen, biochemical, biotinylated probe, 635/667 nm fluorescence (AID 1099); settings: higher = more signal;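 also: score merges 667nm spot fluorescence with signal to noise across triplicate slides; reference of the scale not given here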
[13] = small-molecule microarray binders of probe aCHRDL2, primary screen, biochemical, biotinylated probe, 635/667 nm fluorescence (AID 1100); settings: higher = more signal
[14] = splicing luciferase reporter signal modulators, primary screen, spliceosome inhibition project, cell-based, HEK293, splice +/- reporter (AID 1101); settings: luminescence, 24 h, higher = more signal, called active from +8 up or from −8 down;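 also: HEK293 cells carrying a splicing-competent luciferase reporter gene; test concentration not given here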
[15] = molecular target: Fibroblast growth factor 10 (Homo sapiens) (UniProt O15520); test: FGF10 binders on small-molecule microarrays, primary screen, biochemical, small-molecule microarray, 635 nm fluorescence (AID 1102); settings: FGF10 binding, fluorescence 635 nm, higher = more signal
Fibroblast growth factor 10 (Homo sapiens), sequence (O15520 whole entry, looked up): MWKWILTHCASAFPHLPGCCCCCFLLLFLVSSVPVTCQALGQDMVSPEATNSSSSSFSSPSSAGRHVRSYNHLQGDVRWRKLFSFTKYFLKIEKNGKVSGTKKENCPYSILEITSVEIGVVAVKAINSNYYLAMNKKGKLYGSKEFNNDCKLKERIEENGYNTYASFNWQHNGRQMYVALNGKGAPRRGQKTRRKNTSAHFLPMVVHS

[16] = tested on: glycogen synthase kinase-3 (GSK3A per assay name; protocol says GSK3B); test: GSK3 binders on small-molecule microarrays, primary screen, biochemical, small-molecule microarray, 635 nm fluorescence, GSK3A (AID 1103); settings: small-molecule microarray binding, fluorescence 635 nm; higher = more signal; also: the record names both GSK3A and GSK3B
[17] = molecular target: Epidermal growth factor receptor (Homo sapiens) (UniProt P00533); test: EGFR binders on small-molecule microarrays, primary screen, biochemical, small-molecule microarray, 635 nm fluorescence (AID 1104); settings: EGFR binding, higher = more signal;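 also: score merges 667 nm emission intensity with spot signal to noise over triplicate slides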
Epidermal growth factor receptor (Homo sapiens), sequence (P00533 whole entry, looked up): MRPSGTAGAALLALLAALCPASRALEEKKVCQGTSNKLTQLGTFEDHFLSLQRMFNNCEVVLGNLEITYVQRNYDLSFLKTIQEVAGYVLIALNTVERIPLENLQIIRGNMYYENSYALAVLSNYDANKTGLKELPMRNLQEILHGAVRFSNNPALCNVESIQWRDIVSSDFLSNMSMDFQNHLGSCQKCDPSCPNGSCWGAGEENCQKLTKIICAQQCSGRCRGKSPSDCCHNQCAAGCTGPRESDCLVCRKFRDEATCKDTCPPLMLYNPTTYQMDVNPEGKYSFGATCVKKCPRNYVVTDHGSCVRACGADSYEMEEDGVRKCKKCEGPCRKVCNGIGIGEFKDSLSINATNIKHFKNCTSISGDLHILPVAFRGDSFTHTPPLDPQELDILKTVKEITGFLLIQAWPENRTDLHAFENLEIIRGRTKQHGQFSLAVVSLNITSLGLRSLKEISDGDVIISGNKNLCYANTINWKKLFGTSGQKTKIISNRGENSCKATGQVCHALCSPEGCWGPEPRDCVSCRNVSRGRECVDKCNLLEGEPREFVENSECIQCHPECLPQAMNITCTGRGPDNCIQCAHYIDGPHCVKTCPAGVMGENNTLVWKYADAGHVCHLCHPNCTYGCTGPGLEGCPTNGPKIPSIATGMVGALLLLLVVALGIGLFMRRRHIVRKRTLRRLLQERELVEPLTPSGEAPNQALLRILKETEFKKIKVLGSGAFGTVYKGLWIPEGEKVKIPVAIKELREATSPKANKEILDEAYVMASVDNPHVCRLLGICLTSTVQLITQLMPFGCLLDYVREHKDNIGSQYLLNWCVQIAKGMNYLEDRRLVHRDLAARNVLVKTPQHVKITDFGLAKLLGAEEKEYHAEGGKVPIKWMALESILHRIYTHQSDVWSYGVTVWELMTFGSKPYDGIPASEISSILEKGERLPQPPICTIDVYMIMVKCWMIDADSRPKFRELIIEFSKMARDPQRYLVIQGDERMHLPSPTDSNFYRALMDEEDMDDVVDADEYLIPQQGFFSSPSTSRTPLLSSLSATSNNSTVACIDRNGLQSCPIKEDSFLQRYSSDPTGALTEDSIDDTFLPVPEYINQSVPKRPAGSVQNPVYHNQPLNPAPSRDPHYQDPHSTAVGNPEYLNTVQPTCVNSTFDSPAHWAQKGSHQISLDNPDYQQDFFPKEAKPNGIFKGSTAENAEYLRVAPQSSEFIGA

[18] = molecular target: Follistatin-related protein 3 (Homo sapiens) (UniProt O95633); test: FSTL3 binders on small-molecule microarrays, primary screen, biochemical, small-molecule microarray, 635 nm fluorescence (AID 1105); settings: FSTL3 binding, higher = more signal;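 also: score merges emission near 667 nm and signal to noise per printed spot across three slides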
Follistatin-related protein 3 (Homo sapiens), sequence (O95633 whole entry, looked up): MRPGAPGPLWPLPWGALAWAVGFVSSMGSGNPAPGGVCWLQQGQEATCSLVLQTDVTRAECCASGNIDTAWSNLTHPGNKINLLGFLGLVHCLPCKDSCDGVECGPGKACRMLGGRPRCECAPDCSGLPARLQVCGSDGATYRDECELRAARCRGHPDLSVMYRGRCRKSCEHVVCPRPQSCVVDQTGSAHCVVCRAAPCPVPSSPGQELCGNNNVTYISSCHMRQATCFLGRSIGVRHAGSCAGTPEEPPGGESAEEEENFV

[19] = molecular target: Dickkopf-related protein 1 (Homo sapiens) (UniProt O94907); test: DKK1 binders on small-molecule microarrays, primary screen, biochemical, small-molecule microarray, 635 nm fluorescence scan (AID 1106); settings: DKK1 binding, higher = more signal;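 also: score merges emission near 667 nm with signal to noise over three replicate slides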
Dickkopf-related protein 1 (Homo sapiens), sequence (O94907 whole entry, looked up): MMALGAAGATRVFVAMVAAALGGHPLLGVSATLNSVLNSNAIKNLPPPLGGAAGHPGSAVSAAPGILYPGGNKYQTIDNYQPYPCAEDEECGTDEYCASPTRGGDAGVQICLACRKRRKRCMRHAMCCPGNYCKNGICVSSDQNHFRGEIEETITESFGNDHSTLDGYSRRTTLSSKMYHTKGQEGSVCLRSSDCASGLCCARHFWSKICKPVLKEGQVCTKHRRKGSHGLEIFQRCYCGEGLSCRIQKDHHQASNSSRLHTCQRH

[20] = tested on: Inhibin beta A chain (activin A); test: INHBA (activin A) binders on microarrays, primary screen, biochemical, small-molecule microarray, 635 nm fluorescence scan (AID 1107); settings: small-molecule microarray binding, higher = more signal;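 also: mouse activin A protein probed at 4.33 µg/mL on printed slides; score merges bound-protein fluorescence near 667 nm with spot signal-to-noise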

Structure (SMILES) | composite z-score [1] | z-score [2] | z-score [3] | z-score [4] | composite z-score [5] | z-score [6] | composite z-score [7] | composite z-score [8] | composite z-score [9] | composite z-score [10] | composite z-score [11] | composite z-score [12] | composite z-score [13] | z-score [14] | composite z-score [15] | composite z-score [16] | composite z-score [17] | composite z-score [18] | composite z-score [19] | composite z-score [20]
[N-]=[N+]=Nc1ccccc1[C@@H]1OC(c2ccc(OCCCO)cc2)=N[C@]1(Cc1ccccc1)C(=O)NCc1ccccc1 | 1.47 | -1.79 (inactive) | -0.27 (inactive) | 3.07 (inactive) | 3.43 | -0.0484 (inactive) | 0.298 | 0.849 | 1.11 | 0.454 | 1.57 | 1.24 | 1.37 | 0.459 (inactive) | 1.02 | 1.06 | 0.0762 | 0.395 | 0.0944 | 0.604
CC(C)N1CC=CC23O[C@@H]4/C=C\CCCOC(=O)C4[C@H]2C(=O)N(CCCCCCO)[C@@H]3C1=O (stereo not given in full) | 0.529 | 0.226 (inactive) | -2.03 (inactive) | -0.331 (inactive) | 3.18 | 2 (inactive) | -0.121 | -1.26 | -0.112 | -0.152 | 1.44 | 0.0846 | 0.777 | 0.569 (inactive) | -0.614 | -0.24 | -1.12 | -1.04 | -1.08 | 1.03
CCCCCN1CC=CC23O[C@@H]4C=CCOC(=O)[C@@H]4[C@H]2C(=O)N(CCO)[C@@H]3C1=O (stereo not given in full) | 0.487 | 0.15 (inactive) | -0.178 (inactive) | -0.175 (inactive) | 2.35 | -0.229 (inactive) | -0.244 | -1.25 | -0.195 | -0.235 | -0.0015 | -0.314 | 0.634 | 0.374 (inactive) | -0.318 | -0.527 | -1.17 | -1.3 | -1.25 | 0.393
CO[C@H]1O[C@H](CO)[C@@H](OC(=O)CCc2ccccc2)[C@H](OC(=O)c2cc3ccccc3[nH]2)[C@H]1OC(=O)c1cc2ccccc2[nH]1 | 1.38 | -0.583 (inactive) | -0.0932 (inactive) | 20 (active) | 2.74 | 1.5 (inactive) | -0.0468 | 0.565 | 1.07 | -0.0662 | 0.757 | -0.118 | -0.0052 | -0.766 (inactive) | 1.27 | 0.828 | 0.543 | 0.847 | 0.777 | -0.108
COCC1C2CC[C@H]3C(OCc4ccc(OC)cc4)OC[C@]4(C)[C@H]3C2=C(CN4C(=O)OC(C)(C)C)[C@H](C)C1COC (stereo not given in full) | 1.57 | -1.23 (inactive) | -1.18 (inactive) | -0.444 (inactive) | 3.78 | -1.22 (inactive) | 0.0359 | 0.372 | 1.05 | -0.0656 | 0.852 | 0.319 | 0.482 | -1.98 (inactive) | 1.11 | 1.32 | 0.418 | 1.16 | 0.207 | 0.752
CC(=O)N1CC(C(O)C2C=CC3C(=O)NC(=O)C3N2Nc2ccc(Cl)cc2Cl)c2ccccc21 (stereo not given) | 0.825 | 1.14 (inactive) | 0.734 (inactive) | 1.81 (inactive) | 2.74 | -0.948 (inactive) | 0.131 | -0.575 | 0.91 | -0.0594 | 0.669 | 1.95 | 1.07 | 0.622 (inactive) | 0.693 | -0.28 | -0.105 | 0.797 | 0.0106 | 1.19
Cc1ccc(S[C@]2(C(=O)NCc3ccccc3)CC(=O)N(Cc3cc(C(F)(F)F)cc(C(F)(F)F)c3)[C@@H]2c2ccc(CO)cc2I)cc1 | -0.455 | 0.269 (inactive) | -2.56 (inactive) | 0.49 (inactive) | 0.742 | -0.607 (inactive) | 0.01 | -1.71 | -1.93 | -0.3 | -0.466 | 0.664 | 1.22 | -1.21 (inactive) | -1.31 | -0.714 | -1.78 | -0.203 | -1.54 | 1.02
C=C(CCCC)/C(=C/C[C@H](OC(C)=O)c1ccc(OCCO)cc1)c1cc(C(=O)OC)ccc1OC | 1.25 | 0.966 (inactive) | -0.628 (inactive) | -0.59 (inactive) | 2.36 | 0.54 (inactive) | -0.0238 | 0.917 | 0.563 | -0.115 | 1.58 | -0.131 | 0.104 | 0.0591 (inactive) | 1 | 0.699 | -0.616 | 0.613 | -0.304 | 0.562
COc1cc(CO)cc(I)c1O[C@H]1C=C(C(=O)NCCO)C[C@@H](NCC2CCCCC2)[C@@H]1O | 0.332 | -1.94 (inactive) | -0.883 (inactive) | -0.999 (inactive) | 2.65 | 1.69 (inactive) | -0.0719 | 0.323 | 0.793 | -0.067 | 0.587 | -0.155 | -0.103 | -0.47 (inactive) | 0.536 | 0.0102 | 0.151 | 0.607 | 0.502 | 0.328
Cc1nc2cc(Br)ccc2c(=O)n1Cc1cccc(O)c1 | 1.57 | 0.104 (inactive) | -1.84 (inactive) | -0.973 (inactive) | 1.16 | 1.22 (inactive) | -0.0607 | 1.33 | -0.108 | -0.0474 | 0.547 | -0.136 | -0.282 | -0.0746 (inactive) | 0.89 | 0.768 | 0.416 | 0.782 | 1.16 | -0.022
